Data published in PubChem BioAssay (NCATS).
Results filed as inconclusive are left out. The source made the active and inactive calls. Unless noted, calls follow the shape of the dose curve; as a rule, active = well fitted curve in the direction sought with a large enough effect; inconclusive = small, poorly fitted or top-dose-only effect, or another doubt; inactive = no such curve, though single readings can be large; an effect the other way counts as inactive or inconclusive.

Target: Rap guanine nucleotide exchange factor 4 (Homo sapiens) (UniProt Q8WZA2)
Sequence (Q8WZA2 whole entry, looked up): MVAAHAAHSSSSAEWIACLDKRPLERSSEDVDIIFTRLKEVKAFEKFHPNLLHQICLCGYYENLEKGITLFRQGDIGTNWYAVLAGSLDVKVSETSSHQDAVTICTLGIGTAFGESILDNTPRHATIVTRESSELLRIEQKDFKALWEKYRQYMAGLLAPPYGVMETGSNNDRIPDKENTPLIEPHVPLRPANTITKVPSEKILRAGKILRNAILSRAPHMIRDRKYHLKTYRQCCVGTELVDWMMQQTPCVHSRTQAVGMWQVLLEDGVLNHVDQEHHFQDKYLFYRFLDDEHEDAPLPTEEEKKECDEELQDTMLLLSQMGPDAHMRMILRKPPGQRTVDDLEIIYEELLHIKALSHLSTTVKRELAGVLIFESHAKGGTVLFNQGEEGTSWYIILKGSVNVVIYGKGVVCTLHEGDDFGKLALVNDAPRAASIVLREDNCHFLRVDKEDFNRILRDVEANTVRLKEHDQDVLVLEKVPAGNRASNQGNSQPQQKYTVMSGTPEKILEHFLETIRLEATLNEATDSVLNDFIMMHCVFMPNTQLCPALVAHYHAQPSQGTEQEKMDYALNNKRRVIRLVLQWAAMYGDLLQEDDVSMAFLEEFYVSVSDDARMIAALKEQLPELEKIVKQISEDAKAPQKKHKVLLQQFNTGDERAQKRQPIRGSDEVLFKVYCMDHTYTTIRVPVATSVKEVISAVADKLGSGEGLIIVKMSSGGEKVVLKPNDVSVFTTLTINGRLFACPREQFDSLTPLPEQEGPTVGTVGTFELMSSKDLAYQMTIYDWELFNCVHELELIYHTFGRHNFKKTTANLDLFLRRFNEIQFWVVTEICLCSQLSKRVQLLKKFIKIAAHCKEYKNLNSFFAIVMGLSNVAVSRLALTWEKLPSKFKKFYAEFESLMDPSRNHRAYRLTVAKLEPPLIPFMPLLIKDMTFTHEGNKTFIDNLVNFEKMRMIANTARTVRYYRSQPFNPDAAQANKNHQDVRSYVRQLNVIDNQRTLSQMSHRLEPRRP
Experiment: Confirmatory qHTS for agonist of cAMP-regulated guanine nucleotide exchange factor 4 (EPAC2) (AID 1645884);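 also: nucleotide exchange releases bodipy-GDP from Rap1 and this lowers its fluorescence; % is scaled to controls: 0 for no effect and ±100 for the full control effect; nearly all actives have a fitted effect of over 65% in size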
Conditions: EPAC2 GEF activity, Rap1B-BODIPY-GDP fluorescence; series mostly up to 154 µM; activation: at the top concentration

SMILES | activation
C(=C\c1ccnc2ccccc12)/c1ccc2ccccc2n1 | 23.1% (inactive)
C/C=C(\C)C(=O)OC1C(OC(=O)C2(C)OC2C)c2cc3ccc(=O)oc3cc2OC1(C)C (centres undefined) | 3.49% (inactive)
Cc1[nH]c2ccccc2c1/C=C/c1ccc2ccccc2n1 | 12.7% (inactive)
Cc1ccc2c(/C=C/c3c[nH]c4ccccc34)ccnc2c1C | -6.81% (inactive)
Cc1cccc(N(C(=O)c2csnn2)C(C(=O)NCc2ccccc2)c2cccs2)c1 (centres undefined) | -2.74% (inactive)
Cc1ccc(CN2C(=O)CSC2c2ccc(F)cc2)cc1 (centres undefined) | 3.67% (inactive)
CN(CCc1ccccc1)C(=O)c1cc(COc2cccc(C(F)(F)F)c2)on1 | 0% (inactive)
Cc1ccc(C2SCC(=O)N2Cc2ccccc2)cc1 (centres undefined) | 0% (inactive)
CC(C)(C)[C@H]1CCC(=O)N([C@H](CN=[N+]=[N-])Cc2ccccc2)CC1 | 11.4% (inactive)
Cc1cc(C)c2nccc(/C=C/c3ccc(N(C)C)cc3)c2c1 | 0.0784% (inactive)
CN1CC(O)C2=CC(=O)C(=O)C=C21 (centres undefined) | 3.11% (inactive)
C[C@@H]1CCC(=O)N(CC[C@H](Oc2ccccc2)c2ccccc2)CC1 | 12.8% (inactive)
Cc1ccc2c(/C=C/c3ccc(N(C)C)cc3)ccnc2c1C | 15.4% (inactive)
O=C(CN1Cc2ccccc2OC(c2ccsc2)C1)N1CCN(Cc2ccc3c(c2)OCO3)CC1 (centres undefined) | -0.0974% (inactive)
Cc1ccc2nccc(/C=C/c3ccc(N(C)C)cc3)c2c1 | 17.3% (inactive)
Cc1ccc(S(=O)(=O)N2[C@@H](c3cccc(Cl)c3)C(C(=O)O)=CC[C@H]2c2ccc(C(C)C)cc2)cc1 | -27.5% (inactive)
Cc1cc(/C=C/c2ccnc3ccccc23)ccc1N(C)C | 21.8% (inactive)
COC(=O)c1cc(Br)c(=O)n(CCC2=CCCCC2)c1 | 0% [at 17.1 µM, percent relative to cAMP agonist control] (inactive)
Cc1cc(C(=O)NCc2nc(-c3cccc(NC(=O)c4ccccc4)c3)oc2C)nc(C)n1 | -10.7% (inactive)
COc1cc(OC)c2c(-c3ccccc3)cc(=O)oc2c1 | 5.59% [at 17.1 µM, percent relative to cAMP agonist control] (inactive)
Cc1cc(C)cc(NC(=O)c2sc3nc(-c4ccccc4)cn3c2C)c1 | 10.3% [at 83.8 µM, percent relative to cAMP agonist control] (inactive)
CCc1ccc([C@@H]2CC=C(C(=O)O)[C@H](c3ccc(Br)cc3)N2S(=O)(=O)c2ccc(C)cc2)cc1 | -5.28% [at 17.1 µM, percent relative to cAMP agonist control] (inactive)
Cn1cc(/C=C/c2ccc3ccccc3n2)c2ccccc21 | 5.95% (inactive)
Cc1cnc2ccccc2c1/C=C/c1ccc(N(C)C)cc1 | 7.43% (inactive)
CCOC(=O)C1CCCN(C(=O)c2cnn(-c3nccc(-c4cc(C)sc4C)n3)c2C)C1 (centres undefined) | -7.32% (inactive)

Target: Glutathione peroxidase 1 (Homo sapiens) (UniProt P07203)
Sequence (P07203 whole entry, looked up): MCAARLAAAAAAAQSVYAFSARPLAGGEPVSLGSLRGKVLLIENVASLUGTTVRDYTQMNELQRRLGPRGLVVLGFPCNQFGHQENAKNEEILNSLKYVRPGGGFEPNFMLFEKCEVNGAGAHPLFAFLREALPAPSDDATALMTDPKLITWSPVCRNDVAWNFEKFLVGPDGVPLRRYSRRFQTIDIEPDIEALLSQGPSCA
Experiment: Primary qHTS Assay for Inhibitors of Recombinant Selenoprotein Glutathione Peroxidase 1 (GPX1) (AID 1845191); also: nearly all actives have a fitted effect of over 65% in size; as to activity, negative = inhibition: % is scaled to controls: 0 for no effect and ±100 for the full control effect
Conditions: recombinant GPX1, GR-coupled NADPH fluorescence, 15 min; series mostly up to 48.8 µM; activity, negative = inhibition: at the top concentration
How it was run: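 Recombinant GPX1 (10 nM final) was preincubated with compound for 30 min at room temperature, then reacted with 1 mM GSH, 0.5 mM CHP, 0.5 mM NADPH and 100 nM glutathione reductase; NADPH fluorescence (340/450 nm) was read at 0 and 15 min.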

SMILES | activity, negative = inhibition | outcome
CCc1ccc2nc(Nc3cc(Cc4ccccc4)nc(NC4CCC(O)CC4)n3)sc2c1 (centres undefined) | -18% (inactive) | 
Cc1cc(O[C@@H](CCC(F)(F)F)c2ccc(C(=O)NCCC(=O)O)cc2)cc(C)c1-c1ccc(C(C)(C)C)cc1 |  | inactive
CN1CCN(CCCNc2ncc(Cl)c(-c3cc4c(C(=O)NC5CC5)cccc4s3)n2)CC1 |  | inactive
CO[C@H]1/C=C/O[C@@]2(C)Oc3c(C)c(O)c4c(O)c(c(/C=N/N5CCN(C)CC5)c(O)c4c3C2=O)NC(=O)/C(C)=C\C=C\[C@H](C)[C@H](O)[C@@H](C)[C@@H](O)[C@@H](C)[C@H](OC(C)=O)[C@@H]1C | -6.94% (inactive) | 

Tested on: not listed separately
Experiment: qHTS drug screen for cell cycle checkpoint inhibitors in PARPi-resistant BRCA-mutant ovarian cancer cell lines. (AID 1963452; calls by dose curve)
Conditions: PEO1/OlaR viability, CellTiter-Glo luminescence, 96 h; stronger effect = lower value
How it was run: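 PEO1, PEO4 and PEO1/OlaR ovarian cancer cells, 600 per well, exposed 96 h at 37C to a dilution series. Viability read by CellTiter-Glo luminescence, normalized to DMSO and empty wells; activity summarized as Z-AUC.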

SMILES | Z-AUC
CCc1ccc2nc(Nc3cc(Cc4ccccc4)nc(NC4CCC(O)CC4)n3)sc2c1 (centres undefined) | -0.86 (inactive)
Cc1cc(O[C@@H](CCC(F)(F)F)c2ccc(C(=O)NCCC(=O)O)cc2)cc(C)c1-c1ccc(C(C)(C)C)cc1 | 0.000666 (inactive)
CNC(=O)CCc1cc(-c2ccc(-c3ccc(C(F)(F)F)cc3)cc2)n(-c2ccc(N3CCNCC3)cc2)n1 | 1.07 (inactive)
CN1CCN(CCCNc2ncc(Cl)c(-c3cc4c(C(=O)NC5CC5)cccc4s3)n2)CC1 | -0.322 (inactive)
CO[C@H]1/C=C/O[C@@]2(C)Oc3c(C)c(O)c4c(O)c(c(/C=N/N5CCN(C)CC5)c(O)c4c3C2=O)NC(=O)/C(C)=C\C=C\[C@H](C)[C@H](O)[C@@H](C)[C@@H](O)[C@@H](C)[C@H](OC(C)=O)[C@@H]1C | 1.24 (inactive)

Same assay, conditions: PEO1/OlaR viability, CellTiter-Glo luminescence, 96 h; measured here: PEO1 parental Z-AUC; stronger effect = lower value

SMILES | Z-AUC
CCc1ccc2nc(Nc3cc(Cc4ccccc4)nc(NC4CCC(O)CC4)n3)sc2c1 (centres undefined) | -0.737
Cc1cc(O[C@@H](CCC(F)(F)F)c2ccc(C(=O)NCCC(=O)O)cc2)cc(C)c1-c1ccc(C(C)(C)C)cc1 | 0.0877
CNC(=O)CCc1cc(-c2ccc(-c3ccc(C(F)(F)F)cc3)cc2)n(-c2ccc(N3CCNCC3)cc2)n1 | -0.284
CN1CCN(CCCNc2ncc(Cl)c(-c3cc4c(C(=O)NC5CC5)cccc4s3)n2)CC1 | -0.452
CO[C@H]1/C=C/O[C@@]2(C)Oc3c(C)c(O)c4c(O)c(c(/C=N/N5CCN(C)CC5)c(O)c4c3C2=O)NC(=O)/C(C)=C\C=C\[C@H](C)[C@H](O)[C@@H](C)[C@@H](O)[C@@H](C)[C@H](OC(C)=O)[C@@H]1C | 1.13
